Measurements published in paper PMC4336329 (PLoS ONE, 2015).
Screen size: about 310,000 compounds; about 2,200 (0.71%) showed an effect of 50% or more. Effects have a minus sign here. For the sample, strong results were picked, then their nearest neighbours and some compounds at random.

target: human ether-à-go-go-related gene (hERG) potassium channel (human, UniProt Q12809); assay: primary screen, population patch clamp on CHO cells stably expressing hERG; higher = less effect of the substance
Sequence (Q12809 whole entry, looked up): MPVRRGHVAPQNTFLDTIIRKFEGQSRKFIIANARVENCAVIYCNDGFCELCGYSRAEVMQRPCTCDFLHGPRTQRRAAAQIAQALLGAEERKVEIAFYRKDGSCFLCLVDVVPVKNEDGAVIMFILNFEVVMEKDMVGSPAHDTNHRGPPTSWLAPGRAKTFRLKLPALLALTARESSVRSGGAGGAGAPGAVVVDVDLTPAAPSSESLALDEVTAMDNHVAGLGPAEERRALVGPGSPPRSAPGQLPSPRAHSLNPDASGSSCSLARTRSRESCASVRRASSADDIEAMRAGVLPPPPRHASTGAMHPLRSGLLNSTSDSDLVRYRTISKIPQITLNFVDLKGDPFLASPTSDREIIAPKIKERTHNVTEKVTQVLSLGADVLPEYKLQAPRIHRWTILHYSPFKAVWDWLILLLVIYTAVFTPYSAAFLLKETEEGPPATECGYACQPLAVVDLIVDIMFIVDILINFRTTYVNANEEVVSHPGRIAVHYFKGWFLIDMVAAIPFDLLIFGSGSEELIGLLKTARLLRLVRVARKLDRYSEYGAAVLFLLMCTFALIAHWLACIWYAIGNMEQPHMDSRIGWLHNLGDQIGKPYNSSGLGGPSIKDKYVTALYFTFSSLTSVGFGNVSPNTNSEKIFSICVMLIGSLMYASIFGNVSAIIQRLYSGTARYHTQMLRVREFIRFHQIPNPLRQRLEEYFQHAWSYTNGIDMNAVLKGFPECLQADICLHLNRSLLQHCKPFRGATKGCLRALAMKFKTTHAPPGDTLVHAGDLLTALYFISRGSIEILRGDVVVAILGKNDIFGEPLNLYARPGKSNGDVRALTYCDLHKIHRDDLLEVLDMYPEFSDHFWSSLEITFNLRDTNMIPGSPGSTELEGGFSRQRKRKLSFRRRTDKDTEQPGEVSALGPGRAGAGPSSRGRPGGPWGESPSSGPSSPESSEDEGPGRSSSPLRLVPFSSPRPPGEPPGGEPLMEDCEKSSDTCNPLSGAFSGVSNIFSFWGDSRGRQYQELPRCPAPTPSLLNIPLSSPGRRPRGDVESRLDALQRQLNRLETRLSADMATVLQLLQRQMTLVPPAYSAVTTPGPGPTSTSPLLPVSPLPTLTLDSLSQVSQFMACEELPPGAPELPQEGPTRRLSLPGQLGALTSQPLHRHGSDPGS

Structure (SMILES)	hERG current change (%, negative = inhibition) at 1uM [%]
O=C(CCSc1nc2ccccc2o1)N1CCOCC1	8.39
Cc1nc(C)c(C(=O)NCc2ccccc2Cl)o1	10.8
CCc1ccc2nc(Nc3nc(COC)cc(=O)[nH]3)nc(C)c2c1	-64.8
CCN1C2=NCCCN2c2ccccc21.Cl	2.9
CC1CN(C(=O)Nc2ccc(F)cc2F)CC(C)O1 (stereo not shown)	-1.61
O=C(Nc1ccnn1C1CCN(C2CCC2)CC1)c1ccccc1	16.6
COc1ccc(-n2cnnc2SCC(=O)N2CCN(S(=O)(=O)c3ccccc3)CC2)cc1	1.1
CCOc1ccccc1NC(=O)C(NCCN(C)C)c1ccccc1.O=C(O)C(=O)O (stereo not shown)	-49.1
COc1ccccc1NC(=O)C1CCCN(S(=O)(=O)c2ccc(-n3cnnn3)cc2)C1 (stereo not shown)	-23.5
Cn1c(CSCc2ccccc2Cl)nnc1SCC(=O)Nc1nccs1	2.67
COC(=O)C1=NN(N=O)C2(CC(=O)N(c3cc(C)cc(C)c3)C2=O)C1 (stereo not shown)	9.48
Cc1ccc(CNS(=O)(=O)c2ccc3c(c2)C(C)(C)C(=O)N3C)cc1	7.06
O=S(=O)(Nc1cc(S(=O)(=O)N2CCOCC2)ccc1N1CCOCC1)c1ccc2c(c1)OCCO2	28.4
OC(COCc1ccco1)CN1CCN(C(c2ccccc2)c2ccccc2)CC1 (stereo not shown)	-79.1
Cn1c(CN2CCN(C(=O)c3ccccc3)CC2)nc2cc([N+](=O)[O-])ccc21	-29.6
O=C(CCC1CCCCC1)NCCN1C2=NC[C@H](Cc3ccc(O)cc3)N2C[C@H]1Cc1ccc(O)cc1	12.5
Cc1ccc(Cn2c(SCC(=O)N(C)C3CCS(=O)(=O)C3)nc3ccccc3c2=O)cc1 (stereo not shown)	-41.9
COc1ccc(Cl)cc1N(C)C(=O)CCNC(=O)Cn1cnc2ccccc2c1=O	11.2
CSc1ccc(CN2CCC(n3nccc3NC(=O)c3ccccc3C)CC2)cc1	-83.8
Cc1ccc2c(c1)N(C(=O)CCC(=O)NCCCN1CCOCC1)CC(C)O2 (stereo not shown)	-1.87
O=S(=O)(c1ccc2nc(-c3ccccc3)[nH]c2c1)N1CCN(c2ccc(Cl)cc2)CC1	5.61
COc1ccc(Nc2nc(N)c(C(=O)c3ccc(OC)cc3)s2)cc1	-5.28
COc1cccc(OC)c1C(=O)Nc1ccnn1C	-75.9

Structure (SMILES)	hERG current change (%, negative = inhibition) at 1uM [%]
Cn1cc(CC(=O)N2CCN(c3ccc(Cl)cc3)CC2)c2ccccc21	-0.545
Cc1c(CC(=O)O)c(=O)oc2c(C)c3occ(-c4ccccc4)c3cc12	19.9
O=C1C=C(NCc2ccc3c(c2)OCO3)CC(c2ccccc2)C1 (stereo not shown)	-81.9
Brc1ccc(C=Nc2ccc3c(c2)OCCOCCOCCO3)s1	-58.3
CCOc1ccccc1-n1c(SCC(=O)Nc2nccs2)nnc1-c1ccoc1C	11.5
CN(C)c1ccc(C(=O)Nc2ccc(O)c3c(=O)cc(-c4ccccc4Cl)oc23)cc1	2.71
O=C(NCCCN1CCCC1=O)C1CCN(S(=O)(=O)c2cccc(C(F)(F)F)c2)CC1	23.6
COC(=O)c1cc2occc2n1CC(=O)Nc1ccc(OC)c(OC)c1OC	11.1
Cc1ccc(-c2ccnc3c(Cl)c(C)nn23)cc1	13.3
COc1ccc(/C=C/c2cc(=O)c3cc(Cl)ccc3o2)cc1	9.88
COc1ccc(CN2CCCC(C(=O)c3cccc(OC(C)C)c3)C2)cc1Cn1cccn1 (stereo not shown)	-3.41
COc1ccc(C(=O)Nc2nc3ccccc3[nH]2)cc1	20.6
CCSCc1nnc(SCC(=O)c2ccc(OC)cc2)n1C	2.03
CCn1cc(CN2CCC(n3nccc3NC(=O)c3ccccc3OC)CC2)cn1	-53.5
COc1ccc(C(=O)N2CCCN(C)CC2)cc1S(=O)(=O)N1CCCc2ccccc21	1.09
CCCOc1ccc(C2=CSC3=NCCN23)cc1.Cl	-0.939
CCCN1CCN(CCCNC(=O)c2cc3c(s2)-c2c(C)cccc2OC3)CC1	-67.5
CN(C)/C=C/C(=O)c1ccccc1F	4.57
CC(=O)N1CCN(CC(=O)Nc2ccccc2Sc2ccccc2)CC1	-29.8
O=C1CC(=C2c3ccccc3-c3ccccc32)C(=O)N1CCN1CCN(c2cccc(Cl)c2)CC1	7.4
Cn1c(N)c(C(=O)COC(=O)c2ccccc2NCc2ccco2)c(=O)n(C)c1=O	9.3
O=[N+]([O-])c1ccc(C(O)CN2CCOCC2)cc1 (stereo not shown)	18.6
CCCC(=O)Nc1c(-c2cccs2)c(=O)c2ccccc2n1C	5.25
